POLI inh: qHTS for Inhibitors of Polymerase Iota | DNA polymerase iota (Homo sapiens), Q9UNA4 | Pol iota fluorescent replication assay, 10 min | Potency, µM (top dose mostly 115 µM), for inactives: top-dose activity, negative = inhibition, most hits filed as inhibitors | actives 1% (n = 390,000); also: potency is read from the fitted curve at half-maximal effect
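Fluorescent replication assay read twice, at 0 min and 10 min after adding 50 nM (final) substrate. Enzyme (10 nM) and compounds were first incubated 15 min at room temperature; enzyme-free buffer wells were negative controls.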
Pol beta inh: qHTS Assay for Inhibitors of DNA Polymerase Beta | P06746 | Pol beta primer extension/strand displacement, fluorescence kinetic | Potency, µM (series often up to 114 µM), for inactives: at the highest dose activity change, negative = inhibition, hits mostly inhibitors | actives 1.3% (n = 340,000); also: potency is read from the fitted curve at half-maximal effect; % is scaled to controls: 0 for no effect and ±100 for the full control effect
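Homogeneous kinetic assay of primer extension and strand displacement by 10 nM Pol beta, preincubated 15 min at room temperature with compound before 50 nM substrate (final) was added. Read at 0 and 10 min; four-parameter Hill fit.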
PI5P4Ka inh: qHTS for Inhibitors of phosphatidylinositol 5-phosphate 4-kinase (PI5P4K); Phosphatidylinositol 5-phosphate 4-kinase type-2 alpha (Homo sapiens), P48426; actives 1.2% (n = 330,000); PI5P4Kalpha enzyme, ADP-Glo luminescence, 60 min; hits give low values; max response, %; active = max response of -50% or lower; inconclusive = between -30% and -50%; inactive = -30% or higher; also: value at the top dose of about 77 µM; % is scaled to controls: 0 for no effect and ±100 for the full control effect
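Human PI5P4Kalpha with substrate in 0.038 M HEPES pH 7.4, 0.28 mM EGTA, 0.1% CHAPS, 5% DMSO; reaction started with 5 microM ATP (final), 60 min at room temperature. ADP formed read by ADP-Glo luminescence.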
PI4K2A block: qHTS for small molecular inhibitors of PI4K2A | actives 0.13% (n = 420,000) | activity change, negative = inhibition, % at 76.9 µM | purified PI4K2A, ADP-Glo luminescence, 1 h; hits give low values | AID 1346378, 2018; in the data active = activity change below about -50%; inconclusive = mostly about -30% to -49%;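 also: -100% = wells without enzyme as full effect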
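ADP-Glo luminescence measured ADP generated by PI4K2A enzyme (4 ug/mL before mixing) with 1.2 mM PI substrate (pre-mix) and 300 microM ATP (pre-mix). Tris pH7.5 buffer with MgCl2, Triton X-100; 1 h reaction at ambient temperature.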
Pol eta inh: qHTS for Inhibitors of Polymerase Eta. recombinant Pol eta, fluorescent DNA replication assay. actives 1.2% (n = 390,000). AID 588591, 2011. Potency, µM (highest dose often 114 µM), inactives show at the highest dose activity change, negative = inhibition, most hits filed as inhibitors. DNA polymerase eta (Homo sapiens), Q9Y253; also: potency is read from the fitted curve at half-maximal effect; % is scaled to controls: 0 for no effect and ±100 for the full control effect
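Pol eta at 10 nM preincubated with compounds 15 min at room temperature; reaction started with fluorescent substrate (50 nM final) and read kinetically at 0 and 10 min.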
POLK inh: qHTS for Inhibitors of Polymerase Kappa | actives 0.53% (n = 400,000) | Potency, µM (titrated, usually from 107 µM), for the others: at the highest dose activity, negative = inhibition, hits mostly inhibitors | purified Pol kappa, fluorescent DNA synthesis assay, 10 min; also: potency is read from the fitted curve at half-maximal effect; % is scaled to controls: 0 for no effect and ±100 for the full control effect
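First, compounds were pin-transferred onto 10 nM Pol kappa. After 15 min at room temperature, substrate was added to 50 nM final. Fluorescence was then measured kinetically at 0 and 10 min.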
Active calls of the source: *; ? = inconclusive; / = no result given; ! = repeats disagree; [ ] = dose if it differs, or a comment. An excerpt weighted towards active compounds, which were near 2.8% of everything screened. Unless noted, calls follow the shape of the dose curve; as a rule, active = well fitted inhibition curve with a large enough effect; inconclusive = small, poorly fitted or top-dose-only effect, or another doubt; inactive = no such curve, though single readings can be large or run the other way.

SMILES	POLI inh	Pol beta inh	PI5P4Ka inh	PI4K2A block	Pol eta inh	POLK inh
COC(=O)[C@]12C[C@H](CC(=O)N3CCN(C(=O)c4ccco4)CC3)C(=O)N(Cc3ccc4c(c3)OCO4)C1=C[C@H](C(C)C)O[C@@H]2C1CC1	/	/	/	3	/	/
Cc1cc(O)c(C(=O)/C=C/c2ccccc2)c(=O)o1	?	14%	-50*	5	-15%	-15%
O=C(Nc1ccccc1N1CCOCC1)c1cc(-c2ccco2)nc2ccccc12	?	14µM*	?	-17	?	-41%
COc1ccc(NC(=O)/C=C/c2ccc(Br)o2)cn1	16µM*	11µM*	?	-15	50µM*	79µM*
CC(=O)Nc1n[nH]c(=S)s1	-18%	/	-86*	-13	?	-15%
Cc1ccc(S(=O)(=O)NCC(=O)OCC(=O)c2ccc(Br)s2)cc1	-2%	?	-52*	-6	?	-13%
COc1cc(/C=C2\SC(=O)N(CC(=O)Nc3ccccc3F)C2=O)cc(Cl)c1O	?	?	?	4	50µM*	?
Cc1ccc(-c2ccc(S(=O)(=O)Nc3cccnc3)cc2)cc1	54%	50µM*	-1	-13	-21%	-6%
CC1CCN(c2c(NCC3CCC(C(=O)NCCc4ccc(Cl)cc4)CC3)c(=O)c2=O)CC1 (stereo not drawn)	0%	?	-1	2	1%	-23%
CS(=O)(=O)c1ccc(C(=O)OCC(=O)N2CCCC2)cc1[N+](=O)[O-]	?	/	/	/	/	5%
C=C1c2cccc(C(F)(F)F)c2O[C@H](C(=O)OCC)[C@@H]1CCCCCC	/	/	/	/	/	-18%[60.1 µM]
Cc1cc(C)n2c(=O)c3ccc(Cl)cc3nc2c1C#N	65%	-11%	-6	-9	-6%	-2%
Cc1noc(NS(=O)(=O)c2ccc(NC(=O)CSc3nc4ccccc4[nH]3)cc2)c1C	-3%	-7%	/	0	-11%	-6%
CC(=O)Oc1ccc(C(=O)Nc2ccccc2C(=O)Nc2cccc(C(=O)O)c2)cc1	68%	-3%	0	1	7%	2%
CC(C)Cc1ccc(C(C)/C=C2/CCC(CN3CCCCC3)C2=O)cc1 (stereo not drawn)	?	/	-24	19	22µM*	-13%
Cc1cccc(C(=O)Nc2ccccc2OCc2cc(=O)n3c(C)csc3n2)c1	20%	83%	/	-7	-8%	-7%
COc1ccc(CCNC(=O)c2nnn(CC(=O)Nc3ccccc3C)c2N)cc1OC	?	20µM*	1	6	?	-11%
Cc1ccc(NC(=O)CN(C)Cc2c(O)ccc3ccccc23)cc1	26%	-2%	?	8	-20%	2%
N#CC1=C2SCN(Cc3ccco3)CN2C(=O)CC1c1ccccc1F (stereo not drawn)	6%	-3%	/	2	-5%	1%
N#C/C(=C\c1c(Oc2ccc(Br)cc2)nc2ccccn2c1=O)c1nc2ccccc2s1	13µM*	-4%	/	-25	6%	79µM*
N#CC1=C(N)n2c(s/c(=C\c3cccs3)c2=O)=C(C#N)C1c1cccs1 (stereo not drawn)	?	?	-56*	-1	45µM*	?
O=C(CCc1nnc2ccc(NCc3ccco3)nn12)N1CCN(c2ccccc2)CC1	20µM*	-18%	?	1	45µM*	?
CC[C@H](C)[C@H](NC(=O)CNC(=O)[C@H](C)NC(=O)[C@H](C)N)C(=O)NCC(=O)N[C@H](C(=O)N[C@@H](CC(C)C)C(=O)N[C@H](C(=O)N[C@H](C(=O)O)C(C)C)[C@@H](C)O)[C@@H](C)CC	/	/	/	/	/	9%[60.1 µM]
CN(C)CC(CCC(CN(C)C)C(=O)c1ccccc1)C(=O)c1ccccc1 (stereo not drawn)	22µM*	0%	3	5	-5%	-3%
O=C(C(=O)N1CCN(c2ccccc2)CC1)c1ccco1	/	/	1	-3	/	/
SMILES	POLI inh	Pol beta inh	PI5P4Ka inh	PI4K2A block	Pol eta inh	POLK inh
O=C(CSc1n[nH]c(-c2ccccc2)n1)NC(=O)NCc1ccco1	45µM*	35µM*	-55*	-11	?	?
NC(=O)c1ccsc1NC(=O)CSc1nnc2ccccn12	?	25µM*	?	-1	?	-21%
O=C(Cn1nc(-c2ccccc2)c2cnc3ccc(F)cc3c21)NC1CCCC1	6%	3%	/	-8	-16%	15%
COC(=O)/C(=C/Nc1ccc(O)cc1)[N+](=O)[O-]	7.1µM*	16%	-2	?	-10%	-7%
Cc1[nH]n(-c2ncc(-c3ccc(Cl)cc3)s2)c(=O)c1C(c1ccc(Cl)cc1)C(C#N)C#N (stereo not drawn)	-28%	18µM*	-70*	30	32µM*	?
Cn1sc2ccccc2c1=O	/	/	?	-1	4%	/
O=[N+]([O-])c1cc2nc(O)c(O)nc2cc1[N+](=O)[O-]	/	/	/	/	/	-4%[60.1 µM]
CN(C)c1ccc(/C=N/NC(=O)C2COc3ccccc3O2)o1 (stereo not drawn)	6%	32%	-4	-4	-21%	-4%
Cc1ccc(CNC(=O)CCc2nnc3ccc(N4CCC5(CC4)OCCO5)nn23)cc1	?	14%	3	-4	-13%	79µM*
CN(C)c1ccc(/C=C/c2ccnc3c2ccc2ccccc23)cc1	31%	/	/	/	/	-6%
CCCNC(=O)C1(C)CCN(C(=O)c2cc(C)nn2C(C)(C)C)C1 (stereo not drawn)	/	/	5	3	/	/
O=C(C=P(c1ccccc1)(c1ccccc1)c1ccccc1)c1ccccc1-c1ccccc1C(=O)C=P(c1ccccc1)(c1ccccc1)c1ccccc1	4%	/	-65*	3	?	-8%
C[n+]1cc2c3c(ccc2c2ccc4cc5c(cc4c21)OCO5)OCO3	28µM*	7.9µM*	/	-23	?	-11%[60.1 µM]
Cc1ccc(C)c(NC(=O)CSc2nc(-c3ccccc3)c(C#N)c(=O)[nH]2)c1	?	56µM*	/	-2	-2%	-7%
Cc1nc2ccc(C(=O)N/N=C/c3ccccc3O)cc2[nH]1	?	20µM*	-5	3	-15%	-30%
O=C(CSc1ccc(-c2nc3ccccc3[nH]2)cn1)Nc1ccc2c(c1)OCCO2	?	18µM*	/	-2	-15%	-5%[60.1 µM]
O=C(Nc1ccncc1)c1ccccc1F	-2%	14%	-11	4	3%	-9%
C[N+]1(CC(=O)c2cccc([N+](=O)[O-])c2)CCOCC1	18%	/	/	/	/	-1%
CCOC(=O)c1ccc(N2C(=O)C3CC=CCC3C2=O)cc1 (stereo not drawn)	89µM*	-2%	/	-3	-7%	-9%
CCCOc1ccc(-c2nc(SCc3ccccc3)[nH]c(=O)c2C#N)cc1OC	35%	50µM*	-26	3	-3%	-7%
